Values joined by “and” are separate entries in the source; they are usually repeats but may differ in a detail not shown here. Identical values can stand only once. The campaign covered roughly 83,000 compounds. About 780 (0.94%) were called active.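 Rule for the calls: active = mean inhibition of at least 50% with a set share of replicates also reaching that level; inconclusive = no clear call, values can overlap the other calls; inactive = the rest.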 Shown is part of a subset that was picked to be rich in actives.

A short description of the assay: CD40 pathway blockade in BL2 B cells – cell-based, luciferase reporter, single point, primary screen (AID 1053188).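 Note: 0% = neutral control wells and 100% = IKK inhibitor VII at 50 µM.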 Conditions: BL2 NF-kB luciferase reporter, CD40L-induced, 4 h, stronger effect = higher value; at 10 µM unless noted.
By inhibition is commonly meant the change of the read-out against control, counted positive when it falls. Regarding `O=C(Nc1ccc2c(c1)OCCO2)C1CCCN(c2ncccn2)C1` (stereo not drawn), the inhibition was -6.73% (inactive).
The figure for `N#C[C@@H]1[C@H](c2ccc(C#Cc3cccc(F)c3)cc2)[C@@H](CO)N1C(=O)C1CCCC1` is 60.3% (active); for `Cc1ccc(OCCCC(=O)Nc2ccc3c(c2)OCCO3)cc1` it is 8.39% (inactive).
Consider `Cc1cc(C(=O)COC(=O)C2CC2)c(C)n1-c1ccc(F)cc1`, for which the inhibition was 79.9% (active).
In the case of `Oc1c(Cl)cc(Cl)c(Cl)c1Cc1c(O)c(Cl)cc(Cl)c1Cl`, the inhibition was 90.9% (active).
Regarding `O=C(NC1=CC(=O)c2ccccc2C1=O)c1ccccc1`, the inhibition is 97.7% (active).
Turning to `CN(CC(=O)Nc1ccc(OC(F)(F)F)cc1)C(=O)C1CCC1`, the inhibition is -5.45% (inactive).
In the case of `COc1ccc(-c2ccc(C3[C@@H]4CN(S(=O)(=O)c5cn(C)cn5)C[C@H]3N4)cc2)cc1` (stereo partly drawn) it was -4.84% (inactive).
The figure for `O=C([C@@H]1[C@@H](CO)[C@@H]2Cn3c(ccc(C4=CCCCC4)c3=O)[C@H]1N2Cc1nccs1)N1CCCCC1` is -4.97% [at 25 µM] (inactive); for `N#C[C@H]1N[C@H](CO)[C@@H]1c1ccc(C#Cc2ccccc2F)cc1` it is -56.4% [at 25 µM] (inactive).
In the case of `Cc1noc(C)c1S(=O)(=O)Nc1ccc2c(c1)C(=O)N([C@@H](C)CO)C[C@H](C)[C@@H](CN(C)C(=O)Nc1cccc3ccccc13)OCCCC[C@H](C)O2` it was 48% [at 25 µM] (active).
In the case of `COCCCN(C(=O)CSCc1ccc(C)cc1)c1c(N)n(Cc2ccccc2)c(=O)[nH]c1=O`, the inhibition is 10% (inactive).
In the case of `CC(OC(=O)C1CC(=O)N(Cc2ccccc2)C1)C(=O)Nc1ccccc1[N+](=O)[O-]` (stereo not drawn) it was 7.76% (inactive); in that of `CCCn1c(N)c(C(=O)CSc2nc3ccccc3c(=O)n2-c2ccc(OC)cc2)c(=O)[nH]c1=O`, -0.2% (inactive).
The figure for `CN(C)C(=O)c1ccc(-c2ccc(C3[C@@H]4CN(C(=O)Nc5ccccc5)C[C@H]3N4)cc2)cc1` (stereo partly drawn) is 8.08% [at 25 µM] (inactive); for `O=C(Cn1cnc([N+](=O)[O-])n1)NCCc1ccccc1` it is -4.08% (inactive).
The figure for `Cc1nc2cc3c(cc2s1)OCO3` is 3.54% (inactive); for `CCOC(=O)C1(C)NC(c2ccco2)C2C(=O)N(c3ccccc3)C(=O)C21` (stereo not drawn) it is -6.84% (inactive); for `Cc1ccc(NC(=O)c2ccco2)cc1` it is -36.5% (inactive).
Turning to `CC(C)N(Cc1nnc(-c2ccc(Cl)cc2)o1)C(=O)C1=COCCO1`, the inhibition is 3.68% (inactive).
On to `OCCN1CCN(CCO)C1=S`, for which the inhibition was 4.32% (inactive).
In the case of `O=C(Nc1nnc(C2CC2)s1)c1ccccn1` it was 12.5% (inactive); in that of `O=C(COc1ccccc1)Nc1ccc(C(=O)N2CCCC2)cc1`, -10.1% (inactive); in that of `O=C(NCCc1ccc(F)cc1)c1ccc(S(=O)(=O)N2CCCCC2)cc1`, -1.19% (inactive).
In the case of `CSc1ncccc1C(=O)NC1CCCCCC1` it was 3.02% (inactive).
In the case of `CCOc1ccc(S(=O)(=O)N2CCC(C(=O)OCc3ccc(OC)cc3)CC2)cc1` it was 0.411% (inactive).
In the case of `CCCN1[C@H](CO)[C@H](c2ccc(C#CC3CCCCC3)cc2)[C@@H]1CNC(=O)C1CC1`, the inhibition is -8.21% [at 25 µM] (inactive).
In the case of `N#C[C@@H]1[C@@H](c2ccc(C#Cc3cccc(F)c3)cc2)[C@H](CO)N1C(=O)C1CCOCC1` it was -15.7% [at 25 µM] (inactive); in that of `C[C@@H]1CC=CC[C@H](c2ccc(F)cc2)NC(=O)[C@@H](Cc2ccccc2)N(C)C(=O)c2ccccc2O1` (mixture of isomers), 53.9% [at 25 µM] (active).
The figure for `Cc1ccc(/C([O-])=C(/C(=S)NCc2ccco2)[n+]2ccccc2)cc1[N+](=O)[O-]` is 4.58% (inactive).
In the case of `CS(=O)(=O)N1CCN(CC(=O)NC2CCCC2)CC1` it was 4.72% (inactive); in that of `COc1ccccc1C(=O)NC(CCSC)C(=O)NNC(=O)c1ccccc1C` (stereo not drawn), 0.904% (inactive); in that of `c1ccc(C(=NNc2nc3ccccc3s2)c2ccccn2)cc1`, 72.5% (active).
As for `COC(=O)c1sc(NC(=O)COC(=O)C2CCC2)c(C(=O)OC)c1C`, the inhibition is 2.99% (inactive).
The figure for `Cc1cc(C(=O)Cn2cnc3cc([N+](=O)[O-])ccc3c2=O)c(C)n1CC1CCCO1` (stereo not drawn) is 0.959% (inactive).
In the case of `CC(=O)Nc1ccc(-c2csc(NC(=O)Nc3ccccc3)n2)cc1` it was -27.4% (inactive).
The figure for `O=[N+]([O-])c1cccc(C2=NCCS2)c1` is 9.1% (inactive).
As for `COc1ccccc1C(=O)NC(=O)COC(=O)C1CC1`, the inhibition was -63% (inactive).
As for `CC(OC(=O)CNC(=O)c1ccc(Cl)c([N+](=O)[O-])c1)C(=O)NCc1ccco1` (stereo not drawn), the inhibition was 21.2% (inactive).
The figure for `Cc1nnsc1C(=O)N/N=C/c1ccccc1Cl` is 25% (inactive).
The figure for `O=C(NCC1CCCO1)c1cc2c(s1)CCCC2` (stereo not drawn) is -65.3% (inactive); for `O=C(Nc1ccccc1)c1nnsc1S(=O)(=O)c1ccc(Cl)cc1` it is 96.6% (active).
In the case of `N#C[C@@H]1[C@H](c2ccc(C#Cc3ccccc3F)cc2)[C@H](CO)N1C(=O)C1CCCCC1` it was 6.32% (inactive).
For the compound `C[C@H]1CN([C@@H](C)CO)C(=O)CCCn2cc(nn2)CO[C@H]1CN(C)C(=O)Nc1cccc(C(F)(F)F)c1`, the inhibition was 3.26% [at 25 µM] (inactive).
For `CC(C)(Oc1ccc(Cl)cc1)C(=O)OCC(=O)NCCc1ccc(S(N)(=O)=O)cc1`, the inhibition was 11.6% (inactive).
In the case of `Cc1ccc(S(=O)(=O)N2CCN(C(=O)COC(=O)CNC(=O)c3ccc(C(C)(C)C)cc3)CC2)c(C)c1` it was -31.5% (inactive); in that of `C[C@@H]1CN([C@@H](C)CO)C(=O)c2cc(C#CCc3ccccc3)cnc2O[C@@H]1CN(C)C(=O)C1CCOCC1`, 65% [at 25 µM] (active); in that of `CS(=O)(=O)Nc1ccc2c(c1)[C@H]1C[C@@H](CC(=O)NCCc3ccccc3)O[C@@H](CO)[C@H]1O2`, -1.64% [at 25 µM] (inactive).
In the case of `N#C[C@@H]1[C@H](c2ccccc2-c2ccccc2)[C@H](CO)N1c1ncc(-c2ccccc2)s1` it was -4.27% [at 25 µM] (inactive).
With `Cc1ccc(/C=C/C(=O)OCC(=O)NCc2ccc(Cl)cc2)o1`, the inhibition was 50.7% (active).
The figure for `O=C(Nc1ccc(N2CCOCC2)cc1)c1cccc(S(=O)(=O)N2CCOCC2)c1` is 14.5% (inactive); for `O=C(Nc1cccc(-c2cscn2)c1)C1CCN(Cc2ccsc2)CC1` it is -0.734% (inactive).
The figure for `c1c2c(cc3sc(N4CCCCC4)nc13)OCCO2` is 99.7% (active).
In the case of `CC(C)N(C(=O)CN1CCN(S(=O)(=O)c2ccc(Br)s2)CC1)C(C)C` it was 3.09% (inactive); in that of `O=C(Nc1ccccc1)Nc1nc2ccccc2s1`, -102% (inactive); in that of `COc1ccc(NC(=O)Nc2ccc3c(c2)C(=O)N([C@@H](C)CO)C[C@H](C)[C@H](CN(C)Cc2ccc(C(F)(F)F)cc2)OCCCC[C@H](C)O3)cc1`, 8.72% (inactive).
As for `COc1ccccc1CNC(=O)COC(=O)CNS(=O)(=O)c1ccc(NC(C)=O)cc1`, the inhibition is 5.75% (inactive).
As for `CN1C(=O)c2cc(NC(=O)c3cccc(F)c3)ccc2OC[C@@H]2O[C@@H](CC(=O)NCC3CCCCC3)CC[C@H]21`, the inhibition is 28.6% [at 25 µM] (inactive) and 23.2% [at 25 µM] (inactive).
In the case of `CN(c1nc2ccccc2n2c(-c3ccco3)nnc12)S(=O)(=O)c1ccccc1` it was 1.82% (inactive).
As for `O=C(Nc1ccc([N+](=O)[O-])cc1)OCCc1ccccn1`, the inhibition is -49.3% (inactive).
The figure for `O=C(C1CCOCC1)N1CC(=O)N2[C@H](CO)[C@@H](c3ccc(C#CC4CCCC4)cc3)[C@H]2C1` is -2.24% (inactive); for `COC(=O)CCNc1ccc2c(c1)OCCO2` it is 49.8% (active).
In the case of `Cc1cc2ccccc2n1CCC(=O)O` it was 4.73% (inactive); in that of `CCc1ccc(C(=O)C(C)OC(=O)CN2C(=O)NC3(CCCC3)C2=O)cc1` (stereo not drawn), -8.47% (inactive).
The figure for `CCCC#Cc1ccc([C@@H]2[C@@H](C#N)N(C(=O)C3CCCC3)[C@@H]2CO)cc1` is 4.81% (inactive); for `C/C=C/c1ccc(C2[C@H]3CNC[C@@H]2N3CC2CCOCC2)cc1` (stereo partly drawn) it is 9.41% (inactive); for `O=C(NC1CC1)c1ccc(-c2ccccc2)cc1` it is -88.4% (inactive).
In the case of `CC1(C(=O)O)CCCN(C(=O)/C=C/c2ccccc2)C1` (stereo not drawn), the inhibition was 4.26% (inactive).
In the case of `CC1CCCN(C(=O)c2cc(-c3ccco3)nc3ccccc23)C1` (stereo not drawn), the inhibition was -1.36% (inactive).
The figure for `N#C[C@@H]1[C@@H](c2ccc(C#Cc3cccc(F)c3)cc2)[C@@H](CO)N1C(=O)C1CCC1` is -11.1% (inactive).
As for `CCOC(=O)C(CC)/C(C)=N\NC(=O)c1cccc(C)c1` (stereo not drawn), the inhibition is -2.97% (inactive).
Consider `O=C1COc2ccc(C(=O)COC(=O)c3ccccc3Cl)cc2N1`, for which the inhibition is -59.8% (inactive).
In the case of `C[C@@H]1C(=O)N[C@H](c2ccc3c(c2)OCO3)CC=CC[C@H](C)Oc2ccccc2C(=O)N1C` (mixture of isomers) it was 3.83% [at 25 µM] (inactive); in that of `COc1ccc(S(=O)(=O)NCCc2c[nH]c3ccccc23)cc1OC`, 6.21% (inactive).
The figure for `CCOc1ccc(C(=O)CCN2CCOCC2)cc1` is 3.31% (inactive).
In the case of `COc1cccc(NC(=O)CN(C)CC(=O)Nc2ccc3c(c2)CCC3)c1` it was 8.15% (inactive); in that of `O=C(c1cc(-c2ccco2)nc2ccccc12)N(Cc1nnc(-c2ccc(Cl)cc2)o1)C1CC1`, 50.6% (active).
On to `CCN1CCN(c2ccc(S(=O)(=O)N3CCCCC3)cc2NC(=O)c2cccc(NC(C)=O)c2)CC1`, for which the inhibition is 1.54% (inactive).
In the case of `O=C(CCCCCCCC(=O)N1CCCCC1)N1CCCCC1` it was -9.37% (inactive); in that of `Cn1c(N)cc(-c2ccc(F)cc2)c(C#N)c1=O`, 4.59% (inactive); in that of `CN(C)CCNC(=O)c1ccc(Cl)c2cc3ccccc3nc12`, 80.1% (active).
With `COCC(=O)N1CC2(CN(S(C)(=O)=O)C2)c2c(n(C)c3cc(OC)ccc23)[C@@H]1CO`, the inhibition is 2.58% [at 25 µM] (inactive).
The figure for `O=C(Cc1ccc(Cl)cc1)c1ccccc1` is -54.5% (inactive).
In the case of `CCc1nnc(NC(=O)c2cccc(S(=O)(=O)N(C)c3ccc(OC)cc3)c2)s1` it was 2.59% (inactive); in that of `O=C(COC(=O)c1ccccn1)NNC(=O)c1ccc([N+](=O)[O-])cc1`, 0.903% (inactive).
With `Cc1cc(C(=O)COC(=O)CNC(=O)c2ccc(F)cc2)c(C)n1Cc1ccco1`, the inhibition is 29.3% (inactive).
For the compound `Cc1cccc(CN2CCN(Cc3cnn(-c4ccccc4F)c3)CC2CCO)n1` (stereo not drawn), the inhibition was -1.95% (inactive).
In the case of `COc1ccc(CN2CCC(c3nc4ccc(Cl)cc4[nH]3)CC2)cc1` it was 7.72% (inactive).

Source of the values: PubChem BioAssay AID1053188 (Broad Institute, 2014).
